Reference: PubChem BioAssay (NCATS)
Results filed as inconclusive are left out. Calls of active or inactive are those of the source. Calls follow the shape of the dose curve; as a rule, active = well fitted inhibition curve with a large enough effect; inconclusive = small, poorly fitted or top-dose-only effect; inactive = flat fitted curve, though single readings scatter.

Experiments:
P93_24 = assay: qHTS profiling for inhibitors of Plasmodium falciparum proliferation (AID 504749); conditions: P. falciparum in erythrocytes, SYBR Green DNA, 72 h; series mostly up to 28.7 µM
How it was run: (§1)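 Three-day growth assay of blood-stage parasites in erythrocytes (0.3% parasitemia, 2.5% hematocrit) at 37 C, 5% CO2, quantified by SYBR Green DNA staining after overnight detergent lysis.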

P94_40 = assay: as above; conditions: P. falciparum in erythrocytes, SYBR Green DNA, 72 h; series mostly up to 28.7 µM
How it was run: as §1

PAD = assay: as above; conditions: P. falciparum in erythrocytes, SYBR Green DNA, 72 h; series mostly up to 28.7 µM
How it was run: as §1

PC26 = assay: as above; conditions: P. falciparum in erythrocytes, SYBR Green DNA, 72 h; series mostly up to 28.7 µM
How it was run: as §1

PC49 = assay: as above; conditions: P. falciparum in erythrocytes, SYBR Green DNA, 72 h; series mostly up to 28.7 µM
How it was run: as §1

SC27B = assay: as above; conditions: P. falciparum in erythrocytes, SYBR Green DNA, 72 h; series mostly up to 28.7 µM
How it was run: as §1

TAB109 = assay: as above; conditions: P. falciparum in erythrocytes, SYBR Green DNA, 72 h; series mostly up to 28.7 µM
How it was run: as §1

TAB113 = assay: as above; conditions: P. falciparum in erythrocytes, SYBR Green DNA, 72 h; series mostly up to 28.7 µM
How it was run: as §1

TAB165 = assay: as above; conditions: P. falciparum in erythrocytes, SYBR Green DNA, 72 h; series mostly up to 28.7 µM
How it was run: as §1

W2 = assay: as above; conditions: P. falciparum in erythrocytes, SYBR Green DNA, 72 h; series mostly up to 28.7 µM
How it was run: as §1

CRL-7250 = normal cell line; assay: Cytotoxic Profiling of Annotated Libraries Using Quantitative High-Throughput Screening (AID 1296008); conditions: Five cell lines viability, CellTiter-Glo ATP luminescence, 48-72 h; max response: hits give low values; as to max response: % is scaled to controls: 0 for no effect and ±100 for the full control effect
How it was run: (§2)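 Cytotoxicity was measured as CellTiter-Glo ATP luminescence, read after 10 min at room temperature. Compound treatment of the cells lasted 48 or 72 hr at 37 degrees Celsius in a qHTS format.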

HEK293 = assay: as above; conditions: Five cell lines viability, CellTiter-Glo ATP luminescence, 48-72 h; max response: hits give low values
How it was run: as §2

HaCat [1] = assay: as above; conditions: Five cell lines viability, CellTiter-Glo ATP luminescence, 48-72 h; max response: hits give low values
How it was run: as §2

KB-3-1 = assay: as above; conditions: Five cell lines viability, CellTiter-Glo ATP luminescence, 48-72 h; max response: hits give low values
How it was run: as §2

NIH3T3 = assay: as above; conditions: Five cell lines viability, CellTiter-Glo ATP luminescence, 48-72 h; max response: hits give low values
How it was run: as §2

MCC-26 = assay: qHTS assay to identify novel small-molecules to repurpose for Merkel cell carcinoma treatment (AID 1296009); conditions: MCC and control cell lines, CellTiter-Glo viability, 72 h; series mostly up to 46 µM
How it was run: (§3)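 After compound transfer in DMSO, plates were kept 72 hr at 37 degree celsius. Luminescent ATP signal from CellTiter-Glo served as viability measure, normalized against DMSO and no-cell controls.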

HACAT [2] = assay: as above; conditions: MCC and control cell lines, CellTiter-Glo viability, 72 h; at 44.8 µM (top of the series) unless noted
How it was run: as §3

HEK293T = assay: as above; conditions: MCC and control cell lines, CellTiter-Glo viability, 72 h; at 44.8 µM (top of the series) unless noted
How it was run: as §3

MCC-13 = assay: as above; conditions: MCC and control cell lines, CellTiter-Glo viability, 72 h; series mostly up to 46 µM
How it was run: as §3
Also: nearly all actives have a fitted effect of over 60% in size.
Potency is read from the fitted curve at half-maximal effect.

CCCCCCCCCCCCCC[N+](C)(C)C
active: Potency (P93_24) 5.01 µM | Potency (P94_40) 6.31 µM | Potency (PAD) 10 µM | Potency (PC26) 6.01 µM | Potency (SC27B) 6.31 µM | Potency (TAB109) 4.47 µM | Potency (TAB113) 5.01 µM | Potency (TAB165) 5.62 µM | Potency (W2) 4.26 µM | Potency (CRL-7250) 7.5 µM | Potency (HEK293) 2.66 µM | Potency (HaCat [1]) 5.96 µM | Potency (KB-3-1) 16.4 µM | Potency (NIH3T3) 23.7 µM | Potency (MCC-26) 16.8 µM
inactive: Potency (PC49)

Cc1c(N)cccc1C(F)(F)F
inactive: outcome (CRL-7250) | outcome (HEK293) | outcome (HaCat [1]) | max response (NIH3T3) -0.97% | outcome (HACAT [2]) | outcome (HEK293T) | Potency (MCC-13) | Potency (MCC-26)

O=C(C1CCCCC1)N1CC(=O)N2CCCc3ccccc3C2C1 (stereo not given)
inactive: outcome (CRL-7250) | outcome (HEK293) | outcome (HaCat [1]) | outcome (NIH3T3) | outcome (HACAT [2]) | outcome (HEK293T) | Potency (MCC-13) | Potency (MCC-26)

O=C1CC(c2ccc(Cl)cc2)CC(=O)N1
inactive: outcome (CRL-7250) | outcome (HEK293) | outcome (HaCat [1]) | max response (NIH3T3) -1.3% | outcome (HACAT [2]) | outcome (HEK293T) | Potency (MCC-13) | Potency (MCC-26)

CCN(CC)CC(=O)Oc1ccc(NC(C)=O)cc1
inactive: max response (CRL-7250) -7.74% | outcome (HEK293) | outcome (HaCat [1]) | outcome (NIH3T3) | outcome (HACAT [2]) | outcome (HEK293T) | Potency (MCC-13) | Potency (MCC-26)

COC(=O)/C=C(/C)N
inactive: max response (CRL-7250) -6.42% | outcome (HEK293) | outcome (HaCat [1]) | outcome (NIH3T3) | outcome (HACAT [2]) | outcome (HEK293T) | Potency (MCC-13) | Potency (MCC-26)

COc1cc(OC)nc(O[C@H](C(=O)O)C(OC)(c2ccccc2)c2ccccc2)n1
inactive: max response (CRL-7250) 3.73% | outcome (HEK293) | outcome (HaCat [1]) | outcome (NIH3T3) | outcome (HACAT [2]) | outcome (HEK293T) | Potency (MCC-13) | Potency (MCC-26)

CC1(C)OC(=O)Nc2ccc(Br)cc21
inactive: outcome (CRL-7250) | outcome (HEK293) | outcome (HaCat [1]) | max response (NIH3T3) 3.48% | outcome (HACAT [2]) | outcome (HEK293T) | Potency (MCC-13) | Potency (MCC-26)

C[C@H]1C[C@@H]2[C@H]([C@@H](O)C[C@@]3(C)[C@H]2CC[C@]3(O)C(=O)CO)[C@@]2(C)C=CC(=O)C=C12
inactive: max response (CRL-7250) -5.61% | outcome (HEK293) | outcome (HaCat [1]) | max response (NIH3T3) 0.285% | outcome (HACAT [2]) | outcome (HEK293T) | Potency (MCC-13) | Potency (MCC-26)
